Screening results deposited in PubChem by several laboratories.
In the library only some 2.8% were active in any assay of this set; here they are far more common.
TROY NFkB inh: blocks TROY-dependent signaling in reporter cells; Q293 LMP1-TROYcd NF-kB luciferase reporter, 4 h; inhibition, % at 10 µM; 0.98% of 360,000 active;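 active means compounds whose plate-normalised and pattern-corrected inhibition of the luciferase reporter signal at the single screening dose is 50% or more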
TWEAK-Fn14 inh: blocks TWEAK-Fn14 interaction in a reporter cell assay | TWEAK-stimulated Fn14 reporter cells, luciferase luminescence, 8 h | inhibition, % at 10 µM | 2% of 360,000 active | AID 1159606; in the data active means inhibition above about 50%
PAX8 inh HTS: lowers PAX8-driven luciferase in RMG-I cells | RMG-I TPO-luciferase reporter, SteadyGlo, 24 h | inhibition, % at 12.6 µM | 1.2% of 360,000 active;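 active means mean replicate inhibition at least 60% with every replicate also reaching 60%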;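 further: luciferase light reporting Pax8 driven TPO promoter activity; plate controls were median of neutral control wells for no effect and mitoxantrone controls for full effect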
EWS-Fli inh: blocks EWS/Fli oncoprotein-driven transcription. 0.67% of 350,000 active. A673 NR0B1-luciferase reporter, viability-normalised. inhibition, % at 12.6 µM;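 active means mean inhibition of at least 50% after viability correction, with every replicate also passing that limit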;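 further: firefly luciferase signal divided by Alamar Blue viability fluorescence both relative to DMSO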
LGR2 inh: blocks bursicon-induced cAMP signaling via Drosophila LGR2 | AID 720647 | inhibition, % at 9.99 µM | 0.35% of 380,000 active | HEK293 LGR2, CRE-luciferase, bursicon-stimulated, 4 h;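 active means drop in luminescence signal, shown as inhibition above about 50% in the replicate tests, limit read from the data, passing the limit was not always enough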;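 further: agonist challenge used bursicon conditioned medium at about half maximal strength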
An asterisk follows results filed as active; x = no result shown.

SMILES	TROY NFkB inh	TWEAK-Fn14 inh	PAX8 inh HTS	EWS-Fli inh	LGR2 inh
c1ccc(COc2ccc(OCCN3CCCCC3)cc2)cc1	-43	-11	99*	-37	-35
CC(=O)c1ccc(OCC(O)Cn2nnc3ccccc32)cc1 (stereo unspecified)	-31	-14	x	-33	-9
CC(C)CN(C[C@H]1N[C@H](CO)[C@H]1c1ccccc1)C(=O)CN(C)C	x	x	-8	4	2
CCc1cc2c(-c3ccccc3)cc(=O)oc2cc1OC(C)C(=O)O (stereo unspecified)	23	-13	5	15	-7
O=C(Nc1cccc(Cl)c1)Nc1nnc(-c2ccncc2)s1	50*	76*	104*	2	54*
O=C(c1ccccc1)n1c(=S)nc2ccccn21	60*	82*	x	x	x
CCOC(=O)CSc1nnc(NC(=O)c2cc([N+](=O)[O-])cc([N+](=O)[O-])c2)s1	66*	85*	-4	x	-1
C[C@@H]1CN([C@@H](C)CO)C(=O)c2cc(C#C[C@@H](C)O)cnc2O[C@H]1CN(C)Cc1cccc(C(=O)O)c1	x	x	x	-19	3
CN1CCCCN2[C@H](C1)[C@H](c1ccc(Br)cc1)[C@@H]2CO	x	x	-11	-5	-7
CO[C@@H]1CN(C)C(=O)c2cc(NC(=O)C3CC3)ccc2OC[C@@H](C)N(Cc2cccc(F)c2)C[C@H]1C	x	x	12	3	10
CN1c2ccc(-c3ccc(F)cc3)cc2[C@H]2[C@H](CCN2C(=O)C2CCOCC2)[C@@H]1CO	x	x	-12	7	10
COC(=O)c1cn(NC(=O)c2cc([N+](=O)[O-])ccc2F)c(=O)c2ccccc12	9	68*	42	1	17
COc1cc(-c2nc(C(=O)NCC3CCCO3)cc3c2[nH]c2ccccc23)cc(OC)c1OC (stereo unspecified)	-8	59*	x	14	23
Cn1ccnc1SCc1nc2c(cnn2-c2ccccc2)c(=O)[nH]1	7	-8	140*	2	2
COC(=O)[C@@H]1[C@@H](CO)[C@@H]2Cn3c(ccc(-c4cccc(OC)c4)c3=O)[C@@H]2N1Cc1nccs1	x	x	2	-3	-27
CN1C(=O)c2cc(NC(=O)c3ccc(F)cc3)ccc2OC[C@@H]2O[C@@H](CC(=O)O)CC[C@H]21	x	x	3	-5	1
COc1ccc(NC(=O)CCCC(=O)OCC(F)(F)C(F)F)cc1	-7	7	x	x	7
O=[N+]([O-])c1cc([N+](=O)[O-])c2oc(-c3ccccc3)c(Br)c2c1O	69*	36	x	x	x
CCCC#Cc1ccc([C@H]2[C@@H](CO)N(C(=O)C3CCCCC3)[C@H]2C#N)cc1	x	x	84*	2	-6
Nc1nc2cc3c(cc2cc1C(=O)NCCc1c[nH]c2ccccc12)OCO3	x	x	30	59*	11
NS(=O)(=O)c1ccc(Nc2nc(-c3cccc([N+](=O)[O-])c3)cs2)cc1	56*	36	17	-2	73*
Cc1noc(C)c1S(=O)(=O)Nc1ccc2c(c1)CC(=O)N([C@H](C)CO)C[C@@H](C)[C@H](CN(C)Cc1ccc(Cl)c(Cl)c1)O2	x	x	3	3	-13
Cc1cccc(S(=O)(=O)N2CC[C@@H]3[C@H](CO)N(C)c4ccc(-c5ccc(C#N)cc5)cc4[C@@H]32)c1	x	x	89*	5	11
C/C(=N\NC(=O)c1ccccc1)c1ccc(N2CCCCC2)cc1	-44	-12	21	-110	x
O=C1c2ccccc2C(=O)C1c1ccc2ccccc2n1	49	95*	x	x	x
SMILES	TROY NFkB inh	TWEAK-Fn14 inh	PAX8 inh HTS	EWS-Fli inh	LGR2 inh
CC(C)NC(=O)N(C)C[C@H]1Oc2cc(C#C[C@H](C)O)ccc2S(=O)(=O)N([C@@H](C)CO)C[C@H]1C	x	x	-4	1	-9
O=C(Nc1cccc(Br)c1)c1ccc2c(c1)SC1=NS(=O)(=O)CCN12	-8	-1	88*	28	12
CCOc1ccc(-c2nnc(SCC(=O)Nc3cc(C)on3)o2)cc1	-14	-10	-62	65*	-27
CC(=O)N1CCCc2cc(S(=O)(=O)N3CCCC(C(=O)N4CCN(c5ccccc5)CC4)C3)ccc21 (stereo unspecified)	31	19	34	x	-1
CSc1ccccc1C(=O)Nc1nc2ccccc2[nH]1	-50	-26	-95	-84	-59
Nc1ccc(-c2ncc(-c3ccccc3)o2)cc1	34	68*	-33	65*	-16
CCOc1nc(NCCc2ccc(OC)c(OC)c2)nc(N2CCN(c3ccc(OC)cc3)CC2)n1	-6	19	x	x	x
